Experimental data as given in PubChem BioAssay.
A number with no mark means an inactive call. For part of these data: Entries with a potency or affinity are not part of this list. The source made the active and inactive calls. Unless noted, no rule for the calls is given here.

How the values were obtained:
[1] = antimalarial activity against Dd2 strain (AID 2302;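 active = growth inhibition above 50% at the single 2 µM test dose, taken to imply half-maximal potency below 2 µM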;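 also: 0% = DMSO untreated growth and 100% = chloroquine plus artemisinin killed control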); details: P. falciparum Dd2 in RBCs, LDH growth readout, 72 h; at 2 µM; hits give high values
[2] = HepG2 cytotoxicity, primary screen, cytotoxicity control for P. falciparum antimalarial project, cell-based, ATP luminescence (AID 2303;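 active = inhibition above 50%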;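 also: 0% = DMSO wells and 100% = digitonin-killed cells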); details: HepG2 viability, 24-48 h, at 10 µM, hits give high values
[3] = target: L-lactate dehydrogenase (Plasmodium falciparum (isolate CDC / Honduras)) (UniProt Q27743); experiment: PfLDH activity inhibition – cell lysate, 3D7 strain, counter-screen for P. falciparum growth inhibition project (AID 2304);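 also: 0% = vehicle and 100% = reference inhibitor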; details: P. falciparum 3D7 crude extract, LDH APAD/NBT absorbance; at 2 µM; hits give high values
[4] = inhibition of 3D7 malaria parasite growth – strain 3D7 (AID 2306);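 also: 0% = DMSO wells and 100% = chloroquine plus artemisinin control wells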; details: P. falciparum 3D7 erythrocytic growth, LDH absorbance, 72 h; at 2 µM; hits give high values
[5] = target: Calcium-dependent protein kinase 1 (Plasmodium falciparum (isolate 3D7)) (UniProt P62344); experiment: PfCDPK1 kinase inhibitors, biochemical, TCAMS library (AID 1159585; cut-off not given, nearly all actives have IC50 up to about 0.98 µM;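 also: inhibitors leave more ATP so luminescence rises with inhibition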); details: recombinant PfCDPK1, Kinase-Glo ATP depletion luminescence
[6] = target: Plasmodium falciparum protein kinase 6 (PK6, PF3D7_1337100) (UniProt Q8IDW1); experiment: PfPK6 kinase inhibitors, biochemical, TCAMS library (AID 1159586); details: recombinant PfPK6, Kinase-Glo ATP depletion luminescence
[7] = target: Protein kinase 7 (PK7), Plasmodium falciparum 3D7 (PF3D7_0213400) (UniProt Q7YTF7); experiment: inhibition of Plasmodium PK7 catalytic activity – biochemical, TCAMS antimalarial set, Kinase-Glo luminescence (AID 1159587); details: recombinant PfPK7, Kinase-Glo ATP depletion luminescence
[8] = target: Calcium-dependent protein kinase 4 (Plasmodium falciparum (isolate 3D7)) (UniProt Q8IBS5); experiment: PfCDPK4 kinase inhibitors, biochemical, TCAMS library (AID 1159588; cut-off not given, nearly all actives have IC50 up to about 0.91 µM); details: recombinant PfCDPK4, Kinase-Glo ATP depletion luminescence
Chain of Calcium-dependent protein kinase 4 (Plasmodium falciparum (isolate 3D7)) (Q8IBS5 whole entry, looked up): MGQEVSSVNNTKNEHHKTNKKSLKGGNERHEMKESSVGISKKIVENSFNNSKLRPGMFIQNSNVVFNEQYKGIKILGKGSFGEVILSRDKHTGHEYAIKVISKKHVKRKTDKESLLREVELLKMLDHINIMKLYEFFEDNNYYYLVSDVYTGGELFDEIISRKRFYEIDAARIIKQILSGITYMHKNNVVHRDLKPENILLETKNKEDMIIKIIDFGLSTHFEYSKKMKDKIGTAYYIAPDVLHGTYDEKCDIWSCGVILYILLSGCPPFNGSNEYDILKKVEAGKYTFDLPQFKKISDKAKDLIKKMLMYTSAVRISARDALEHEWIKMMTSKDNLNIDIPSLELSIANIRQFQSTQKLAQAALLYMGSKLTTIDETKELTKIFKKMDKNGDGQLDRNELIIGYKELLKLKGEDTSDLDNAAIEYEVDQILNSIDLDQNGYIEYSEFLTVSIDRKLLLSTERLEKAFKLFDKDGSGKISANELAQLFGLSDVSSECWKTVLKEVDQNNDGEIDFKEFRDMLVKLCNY

Chain of L-lactate dehydrogenase (Plasmodium falciparum (isolate CDC / Honduras)) (Q27743 whole entry, looked up): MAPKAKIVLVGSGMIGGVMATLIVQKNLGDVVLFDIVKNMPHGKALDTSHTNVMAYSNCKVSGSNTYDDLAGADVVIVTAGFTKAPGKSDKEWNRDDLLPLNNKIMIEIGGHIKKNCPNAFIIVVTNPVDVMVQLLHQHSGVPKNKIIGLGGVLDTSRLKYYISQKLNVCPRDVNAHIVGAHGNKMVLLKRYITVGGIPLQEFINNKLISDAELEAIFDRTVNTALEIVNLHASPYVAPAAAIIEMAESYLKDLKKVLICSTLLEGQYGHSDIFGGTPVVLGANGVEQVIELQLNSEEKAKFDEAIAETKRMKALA
Chain of Plasmodium falciparum protein kinase 6 (PK6, PF3D7_1337100) (Q8IDW1 1-305): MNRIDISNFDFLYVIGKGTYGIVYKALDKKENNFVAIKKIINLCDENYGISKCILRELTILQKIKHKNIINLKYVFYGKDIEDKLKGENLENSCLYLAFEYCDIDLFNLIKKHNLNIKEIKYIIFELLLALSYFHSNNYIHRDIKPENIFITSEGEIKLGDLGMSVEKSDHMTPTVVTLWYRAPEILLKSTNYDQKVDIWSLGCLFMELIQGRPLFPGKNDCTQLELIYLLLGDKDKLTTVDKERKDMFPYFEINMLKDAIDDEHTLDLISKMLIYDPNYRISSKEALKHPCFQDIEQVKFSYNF
Chain of Protein kinase 7 (PK7), Plasmodium falciparum 3D7 (PF3D7_0213400) (Q7YTF7 1-343): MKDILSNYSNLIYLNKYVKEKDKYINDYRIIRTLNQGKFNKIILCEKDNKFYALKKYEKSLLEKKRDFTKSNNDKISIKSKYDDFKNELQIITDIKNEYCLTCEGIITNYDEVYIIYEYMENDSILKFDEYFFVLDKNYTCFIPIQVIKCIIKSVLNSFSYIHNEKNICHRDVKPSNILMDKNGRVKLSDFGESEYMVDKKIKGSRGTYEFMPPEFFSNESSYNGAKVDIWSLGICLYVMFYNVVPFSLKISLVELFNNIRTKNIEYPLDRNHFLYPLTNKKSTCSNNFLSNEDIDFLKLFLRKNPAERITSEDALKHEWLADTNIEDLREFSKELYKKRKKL
Chain of Calcium-dependent protein kinase 1 (Plasmodium falciparum (isolate 3D7)) (P62344 whole entry, looked up): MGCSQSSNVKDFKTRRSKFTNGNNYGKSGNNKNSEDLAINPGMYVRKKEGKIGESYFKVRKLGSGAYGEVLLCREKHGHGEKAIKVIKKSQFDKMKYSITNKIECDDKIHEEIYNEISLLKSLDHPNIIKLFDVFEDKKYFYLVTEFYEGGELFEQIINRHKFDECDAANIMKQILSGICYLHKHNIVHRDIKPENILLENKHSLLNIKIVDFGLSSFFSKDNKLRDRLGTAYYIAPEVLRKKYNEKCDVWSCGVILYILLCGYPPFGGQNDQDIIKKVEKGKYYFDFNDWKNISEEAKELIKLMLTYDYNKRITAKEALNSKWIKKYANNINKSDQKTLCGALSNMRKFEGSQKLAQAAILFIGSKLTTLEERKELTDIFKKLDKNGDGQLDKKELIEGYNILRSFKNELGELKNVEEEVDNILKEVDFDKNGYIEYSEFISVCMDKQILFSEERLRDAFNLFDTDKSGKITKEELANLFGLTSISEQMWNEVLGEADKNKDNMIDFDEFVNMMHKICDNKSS

Structure (SMILES) | growth inhibition [1] | inhibition [2] | inhibition [3] | growth inhibition [4] | outcome [5] | outcome [6] | outcome [7] | outcome [8]
CCc1ccc(CN2CCC(CN(C(=O)c3ccccc3)c3ccc(Cl)cc3)CC2)cc1 | 95% (active) | 12% | -4% | 96% (active) | inactive | inactive | inactive | inactive
CC(C)NC(=O)Cn1cc(C2CCN(CC3CCN(C(=O)/C=C/c4ccc(Cl)c(Cl)c4)CC3)CC2)c2ccccc21 | 55% (active) | 31% | -2% | 97% (active) | inactive | inactive | inactive | inactive
CCC1CN2CCc3cc(OC)c(OC)cc3C2CC1CC1NCCc2c1[nH]c1ccc(O)cc21 (centres undefined) | 100% (active) | 45% | -7% | 99% (active) | inactive | inactive | inactive | inactive
COc1ccc(CC(C)NCC(O)c2cccc(C(F)(F)F)c2)cc1F (centres undefined) | 65% (active) | -4% | -8% | 91% (active) | inactive | inactive | inactive | inactive
Oc1ccccc1CNCC(O)c1cccc(C(F)(F)F)c1 (centres undefined) | 97% (active) | 1% | 0% | 100% (active) | inactive | inactive | inactive | inactive
CC[C@H]1CN2CC[C@H]1C[C@@H]2[C@@H](OC(=O)c1ccc(Cl)cc1)c1ccnc2ccc(OC)cc12 | -3% | -18% | -1% | 89% (active) | inactive | inactive | inactive | inactive
O=C(NCCC1CCN(CCc2c[nH]c3ccccc23)CC1)Nc1ccc(Cl)c(Cl)c1 | 5% | 18% | -2% | 101% (active) | inactive | inactive | inactive | inactive
COc1ccc2c(c1)[nH]c1c(C=Cc3ccccc3)nccc12 | 6% | 19% | 7% | 91% (active) | inactive | inactive | inactive | inactive
CC(Cc1ccc(CSC(C)C)cc1)NCC(O)c1cccc(Cl)c1 (centres undefined) | 98% (active) | 11% | -8% | 98% (active) | inactive | inactive | inactive | inactive
CSc1ccc(C[C@@H](C)NC[C@H](O)c2cccc(Cl)c2)cc1 | 96% (active) | 8% | 2% | 97% (active) | inactive | inactive | inactive | inactive
CC(=O)Nc1ccc2[nH]cc(C3CCN(CC4CCN(C(=O)/C=C/c5ccc(Cl)c(Cl)c5)CC4)CC3)c2c1 | 41% | 10% | -1% | 96% (active) | inactive | inactive | inactive | inactive
COCCSc1ccc(CC(C)NCC(O)c2cccc(Cl)c2)cc1 (centres undefined) | 73% (active) | 2% | -1% | 97% (active) | inactive | inactive | inactive | inactive
CCCCCCC(C)(C)c1cc(O)c2c(c1)OC(C)(C)c1ccncc1-2 | 99% (active) | 4% | 1% | 95% (active) | inactive | inactive | inactive | inactive
CCN(CC)CCN1C(=O)C(O)(c2ccccc2Cl)c2c1cc(C#N)cc2C(F)(F)F (centres undefined) | 19% | 21% | -1% | 88% (active) | inactive | inactive | inactive | inactive
CC(=O)C1(c2ccccc2)CCN(CCC2(c3ccc(Cl)c(Cl)c3)CN(C(=O)CC(C)C)CCO2)CC1 (centres undefined) | 94% (active) | 7% | 0% | 92% (active) | inactive | inactive | inactive | inactive
N[C@@H](CCN1CCC(c2cccc(O)c2)CC1)Cc1ccc(F)c(F)c1 | 0% | 25% | -3% | 92% (active) | inactive | inactive | inactive | inactive
COCC(=O)N(Cc1ccccc1-c1cccc(CNCCc2ccccc2)c1)C1CCN(Cc2ccccc2)CC1 | 36% | 21% | 3% | 93% (active) | inactive | inactive | inactive | inactive
O=C(/C=C/c1cc(F)c(F)cc1F)N1CCC(CN2CCC(c3c[nH]c4ccccc34)CC2)CC1 | 3% | 26% | 1% | 93% (active) | inactive | inactive | inactive | inactive
